# Screens as filed in PubChem.
# Only some compounds are listed: those with a hit (about 2.9% of all), similar ones and a draw of the others.
# a7 integrin act = activates integrin-mediated alleviation for muscular dystrophy | alpha7betagal myoblasts, beta-gal FDG fluorescence, 48 h | Potency, µM (top dose mostly 38.3 µM), without a hit: at the highest dose activation, hits mostly activators | 0.064% of 350,000 active; active = well fitted activation curve with a large enough effect; inconclusive = small, poorly fitted or top-dose-only effect; inactive = no such curve, though single readings can be large or run the other way;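 also: potency is read from the fitted curve at half-maximal effect; 100% = response of the positive control SU9516; nearly all actives have a fitted effect of over 60% in size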
#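 Alpha7betagal+/- myoblasts (passage 13) were plated 16-24 hr, then exposed to compounds (1:260 dilution of DMSO stock) for 48 hours at 37C. After MPER lysis, β-galactosidase reporter activity was read as FDG fluorescence (ex 480/em 540) after 30 minutes.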
# D3 ag = activates the human D3 dopamine receptor; P35462; D3R DiscoveRx beta-arrestin cells, luminescence, 90 min; max activation, %; 0.58% of 410,000 active; in the data active = max activation above about 30%; also: 0% is about no effect
# Target sequence (P35462 whole entry, looked up): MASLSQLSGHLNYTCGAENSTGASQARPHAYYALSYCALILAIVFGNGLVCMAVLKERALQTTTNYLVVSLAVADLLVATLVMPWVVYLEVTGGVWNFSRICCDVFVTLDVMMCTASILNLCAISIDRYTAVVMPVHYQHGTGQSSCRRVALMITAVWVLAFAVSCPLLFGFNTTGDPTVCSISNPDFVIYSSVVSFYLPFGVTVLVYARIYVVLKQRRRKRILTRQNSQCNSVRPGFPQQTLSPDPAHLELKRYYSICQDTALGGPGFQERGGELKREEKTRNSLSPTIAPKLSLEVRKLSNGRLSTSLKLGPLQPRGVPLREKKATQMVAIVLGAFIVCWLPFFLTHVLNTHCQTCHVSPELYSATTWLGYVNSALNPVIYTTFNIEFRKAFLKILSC
#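 Agonist-mode cell screen: cells plated at 1500/well and incubated overnight at 37 °C, then exposed to library compounds for 90 min at 37 °C. Detection reagent was added for 30–60 min at room temperature, and luminescence was read.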
# DRD3 antagonist = D3 dopamine receptor (human) antagonism; P35462; D3R cells, DiscoveRx beta-arrestin luminescence, antagonist mode; hits give low values; max response, negative = inhibition, %; 2.5% of 360,000 active; AID 652054; in the data active = max response below about -50%; inconclusive = no clear call, values can overlap the other calls; also: % is scaled to controls: 0 for no effect and ±100 for the full control effect
#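 Cells plated overnight at 1500 cells/well, then exposed to library compounds with dopamine controls for 90 minutes at 37 degrees C. DiscoveRx reagent added for 30–60 minutes at room temperature; luminescence read, quantitative HTS format.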
# * = called active by the depositor; ? = inconclusive; / = no result given; [ ] = another dose, or the depositor's remark.
SMILES,a7 integrin act,D3 ag,DRD3 antagonist
CCCCNCCS(=O)(=O)NCc1ccccc1OC,11%,-18,?
O=C(Oc1c(Cl)cc(Cl)c2cccnc12)c1cccs1,-59%,-16,?
CN1CCN(C2=C(Cl)C(=O)N(c3ccc(Cl)cc3)C2=O)CC1,-19%,5,-83*
CCCCN1CCc2c1nc1ccc(Br)cc1c2N,-51%,-39,-84*
Nc1o[nH]c(=O)c1Cc1ccccc1,6%,-5,-25
Cc1ccc(C)c(N2CCN(C(=O)c3cc(C)nc4c3c(C)nn4-c3ccccc3)CC2)c1,/,-12,/
Cn1c(=O)c(C(=O)NCCCc2ccccc2)c(O)c2ccccc21,16%,2,33
O=c1cc2c(c(-c3ccccc3)n1Cc1ccccc1)[C@H](CCO)NC2,0%,-24,-2
O=C1Nc2ccccc2/C1=N/N=C/c1ccc(-c2ccc([N+](=O)[O-])cc2)o1,19%,-1,-1
CN(CCOc1ccccc1Cl)Cc1ccccc1,-1%,5,-76*
c1ccc(C2OC3c4cccc5cccc(c45)C3N2c2ccccc2)cc1 (centres undefined),-64%,-5,-59*
CCCCC1C(=O)N(c2ccccc2)N(c2ccc(O)cc2)C1=O (centres undefined),/,-9,-74*
O=C(Cc1ccccc1)N1CCC(O)(c2cccnc2)CC1,3%,5,22
CC(O)(c1cccnc1)c1nc(-c2cccc(F)c2)cs1 (centres undefined),/,-1,-11
O=C(OCCN1CCCCC1)c1cc2ccccc2o1,22%,1,-66*
O=C(CSc1ccccn1)NCc1ccc2c(c1)OCO2,-9%,0,3
COCCN(C(=O)CCSc1ccc(F)cc1)c1c(N)n(Cc2ccccc2)c(=O)[nH]c1=O,-5%,1,15
COc1ccccc1OCCn1cc(C(=O)c2cccs2)c2ccccc21,/,-3,/
Cc1ccc(-c2nn[nH]n2)o1,8%,15,-4
O=C(CSc1nnc(-c2ccco2)o1)NC(=O)Cc1ccccc1,-9%,-6,-15
N=C1/C(=C\c2ccc(OC(=O)c3ccc(F)cc3)cc2)C(=O)N=C2SC(N3CCCC3)=NN12,4%,0,2
Cc1cccc(Nc2nc(N)c([N+](=O)[O-])c(N3CCN(C)CC3)n2)c1,-13%,-32,-64*
S=c1[nH]nc(-c2cc(-c3ccccc3)n[nH]2)n1/N=C/C=C/c1ccccc1,1%,-16,-26
Nc1nc(Nc2ccccc2F)nc(N2CCCC2)c1[N+](=O)[O-],-21%,-5,-1
CN1C(=O)C(O)(c2nnc(-c3ccccc3)o2)c2ccccc21 (centres undefined),9%,-5,-18
SMILES,a7 integrin act,D3 ag,DRD3 antagonist
CC(C)c1ccc(C(=O)NC(=S)Nc2ccc3[nH]c(=O)[nH]c3c2)cc1,9%,12,-10
CCc1ccc2c(CN3CCC(C(=O)OC)CC3)cc(=O)oc2c1,-32%,100*,50
Cc1ccc(N=Cc2cc(Br)cc(Cl)c2O)cc1,13%,-28,-65*
COC(=O)C1=C(C)NC2=C(C(=O)c3ccccc32)C1c1cccc(OC)c1 (centres undefined),21%,3,-14
CCOc1ccc(OCC(=O)NCCS(=O)(=O)N2CCN(c3ccccc3)CC2)cc1,-2%,-6,-11
CCSc1nnc(NC(=O)c2cnccn2)s1,-6%,-10,-136*
CCc1ccc(NC(=O)C(C)OC(=O)CCN2C(=O)C3CC=CCC3C2=O)cc1 (centres undefined),1%,3,9
Cc1ccc(-c2c(C)nn3c(N4CCOCC4)cc(C)nc23)cc1,23%,-2,-18
COc1ccc(OC)c(C2C(C(=O)c3cccs3)=C(O)C(=O)N2c2cc(C)on2)c1 (centres undefined),23%,4,-69*
CC1Nc2ncnc(N3CCc4ccccc4C3)c2N(Cc2ccc(Cl)cc2)C1=O (centres undefined),21%,-18,0
COc1ccc(F)cc1-c1cc(C(=O)NCc2ccc(C(F)(F)F)cc2)[nH]n1,/,-21,-73*
CC(=O)c1cccc(NC(=O)CSCc2ccc(Br)cc2)c1,8%,-26,0
Brc1ccc(Oc2ncc(CN3CCN(c4ccccc4)CC3)s2)cc1,-1%,33*,-60*
CCn1c(-c2ccccc2)c(C(=O)CCl)c2ccccc21,-7%,2,-20
CC1(C)CC(=O)C(C=Nc2ccccc2C(=O)O)=C(O)C1,5%,1,19
COc1ccc(Cl)cc1C(=O)NCC(c1ccco1)N(C)C (centres undefined),21%,-16,-79*
CC1CC(C)CN(CCOCCSc2ccc(Cl)cc2)C1 (centres undefined),-21%,-14,-80*
COC(=O)c1ccc(NC(=O)CC2C(=O)N(c3cccc(C)c3)C(=O)N2Cc2ccco2)cc1 (centres undefined),/,14,/
